In ChEMBL document CHEMBL3988442, “University of Dundee, Small-Polar-MMV Screening Library” (2021) one finds Percent Effect data, which are given here for 4 compounds.

Common to all, as to design: scale not given: direction of the effect not stated beside the values
Assay [1] deals with Protein translocase subunit SecA (Escherichia coli (strain K12)) (UniProt P10408). Nature of the assay: Assay to Identify E. coli SecA ATPase Inhibitors. The assay is classed as functional. The note with it: 30 µM.
The target of assay [2] is T1, Ubiquitin-activating enzyme e1, putative (Leishmania donovani (strain BPK282A1)) (UniProt E9BSI1).
T1 sequence (whole entry): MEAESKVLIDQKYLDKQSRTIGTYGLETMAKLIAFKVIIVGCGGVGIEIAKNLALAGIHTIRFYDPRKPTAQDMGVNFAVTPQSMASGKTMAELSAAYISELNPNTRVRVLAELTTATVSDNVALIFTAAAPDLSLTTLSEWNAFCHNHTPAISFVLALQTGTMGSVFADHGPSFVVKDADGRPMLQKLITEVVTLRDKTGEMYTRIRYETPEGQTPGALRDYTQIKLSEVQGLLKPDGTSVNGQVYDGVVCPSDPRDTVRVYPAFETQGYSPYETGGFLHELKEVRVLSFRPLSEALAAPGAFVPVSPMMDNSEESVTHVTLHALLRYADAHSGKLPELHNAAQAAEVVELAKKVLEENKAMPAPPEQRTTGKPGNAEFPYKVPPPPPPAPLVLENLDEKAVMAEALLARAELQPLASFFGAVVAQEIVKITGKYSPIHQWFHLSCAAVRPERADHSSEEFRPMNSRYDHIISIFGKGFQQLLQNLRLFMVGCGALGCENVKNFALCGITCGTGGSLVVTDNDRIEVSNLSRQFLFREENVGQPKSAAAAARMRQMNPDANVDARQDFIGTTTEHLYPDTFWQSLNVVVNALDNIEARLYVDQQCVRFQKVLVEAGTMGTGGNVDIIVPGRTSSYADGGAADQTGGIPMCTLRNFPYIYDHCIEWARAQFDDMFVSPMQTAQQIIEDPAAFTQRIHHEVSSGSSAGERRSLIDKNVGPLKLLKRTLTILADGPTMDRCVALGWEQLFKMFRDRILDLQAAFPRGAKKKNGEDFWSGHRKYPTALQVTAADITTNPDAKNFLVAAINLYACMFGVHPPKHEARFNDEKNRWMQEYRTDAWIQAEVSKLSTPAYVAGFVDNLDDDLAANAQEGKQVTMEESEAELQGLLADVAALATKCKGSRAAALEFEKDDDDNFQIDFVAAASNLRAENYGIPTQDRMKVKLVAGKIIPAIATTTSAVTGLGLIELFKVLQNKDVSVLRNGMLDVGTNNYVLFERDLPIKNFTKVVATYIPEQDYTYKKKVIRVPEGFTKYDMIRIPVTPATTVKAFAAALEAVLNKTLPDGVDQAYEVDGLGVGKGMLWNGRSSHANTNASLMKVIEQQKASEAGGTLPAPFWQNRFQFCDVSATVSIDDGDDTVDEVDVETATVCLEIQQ
Description: Leishmania donovani Ubiquitin Activating Enzyme (LdE1). The note with it: 30 µM. Format: functional.

Assay [3] deals with T2, Aspartate--tRNA(Asp/Asn) ligase (Mycobacterium tuberculosis (strain ATCC 25618 / H37Rv)) (UniProt P9WFW3).
T2 sequence (whole entry): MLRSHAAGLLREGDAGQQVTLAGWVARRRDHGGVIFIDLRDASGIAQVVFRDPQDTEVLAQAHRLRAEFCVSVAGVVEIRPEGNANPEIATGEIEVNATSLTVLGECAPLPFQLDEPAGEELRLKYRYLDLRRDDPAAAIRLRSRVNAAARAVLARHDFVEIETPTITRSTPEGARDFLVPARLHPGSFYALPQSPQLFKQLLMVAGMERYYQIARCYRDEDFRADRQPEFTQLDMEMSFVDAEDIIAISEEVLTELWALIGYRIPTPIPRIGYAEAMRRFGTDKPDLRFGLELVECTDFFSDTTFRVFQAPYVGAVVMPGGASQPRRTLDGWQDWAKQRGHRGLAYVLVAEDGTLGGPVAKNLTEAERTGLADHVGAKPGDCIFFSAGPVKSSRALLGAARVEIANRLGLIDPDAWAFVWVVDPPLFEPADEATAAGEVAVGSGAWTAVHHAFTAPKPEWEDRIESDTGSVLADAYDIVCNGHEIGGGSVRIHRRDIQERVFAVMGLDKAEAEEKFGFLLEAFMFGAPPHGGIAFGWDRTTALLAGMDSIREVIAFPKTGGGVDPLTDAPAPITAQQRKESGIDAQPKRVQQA
Description: Assay for Asp RNA synthetase-1 from Mycobacterium tuberculosis. The assay is classed as functional. The note with it: 30 µM.

Assay [4] has as its target AMP-activated protein kinase, AMPK (Homo sapiens) (UniProt P54646+O43741+P54619+Q9UGJ0+Q9Y478+Q13131+Q9UGI9). Description: AMP-dependent Kinase enzyme assay. An in vitro enzyme assay that detects ADP turnover that is directly proportional to AMPK activity. This uses naive AMPK that is activated during the assay with MK-8722. Format: functional. The note with it: 30 µM.

Assay [5] addresses Sialic acid-binding Ig-like lectin 9 (Homo sapiens) (UniProt Q9Y336). Nature of the assay: Hs-Siglec9 ALPHAscreen SOP 20170721. As to conditions: 10 µM.
A further assay deals with Trypanosoma cruzi. Description: Trypanosoma cruzi phosphomannomutase and mannose-1-phosphate guanylyltransferase assay. The assay is classed as functional. The note with it: 10 µM.
Assay [6] has as its target T3, Arginase-2, mitochondrial (Homo sapiens) (UniProt P78540).
T3 sequence (whole entry): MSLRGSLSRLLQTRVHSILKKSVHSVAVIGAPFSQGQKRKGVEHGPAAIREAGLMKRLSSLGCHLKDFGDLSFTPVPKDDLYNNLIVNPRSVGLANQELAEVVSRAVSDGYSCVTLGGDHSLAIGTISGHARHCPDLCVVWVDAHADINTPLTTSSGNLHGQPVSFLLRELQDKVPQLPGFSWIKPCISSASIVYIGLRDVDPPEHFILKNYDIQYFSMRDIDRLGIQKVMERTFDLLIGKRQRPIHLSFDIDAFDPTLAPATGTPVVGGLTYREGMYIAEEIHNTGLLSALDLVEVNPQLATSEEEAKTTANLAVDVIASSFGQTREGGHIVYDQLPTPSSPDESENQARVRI
Description: in vitro enzyme assay to detect the production of urea directly proportional to the activity of Arginase II. Further: in the data most compounds retested in dose-response had high values. Format: functional. The note with it: 33.3 µM.

The target in assay [7] is T4, Proteasome subunit beta (Trypanosoma cruzi) (UniProt O96673).
T4 sequence (whole entry): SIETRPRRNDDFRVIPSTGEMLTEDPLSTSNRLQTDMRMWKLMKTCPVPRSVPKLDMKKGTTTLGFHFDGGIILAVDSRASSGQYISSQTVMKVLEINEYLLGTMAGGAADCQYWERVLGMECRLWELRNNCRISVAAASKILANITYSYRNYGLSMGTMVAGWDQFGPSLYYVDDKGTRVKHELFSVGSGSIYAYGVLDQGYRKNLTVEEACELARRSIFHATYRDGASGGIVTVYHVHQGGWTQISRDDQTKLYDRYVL
Nature of the assay: Trypanosoma cruzi proteasome chymotrypsin-like activity (TcProtChymo) assay. Further: in the data most compounds retested in dose-response had high values. The assay is classed as functional. As to conditions: 9.37 µM.

The species entered for another assay is Homo sapiens. Description: To identify inhibition of the IFN signalling (Jak-Stat) pathway via expression of an eGFP reporter gene under the control of an IFN-stimulated response element (ISRE) containing MxA promoter. The assay is classed as functional. As to conditions: 30 µM. On the technique in general: A reporter such as luciferase makes a cellular process visible.

The target of assay [8] is Shiga toxin 2 (Escherichia coli O157:H7) (UniProt P09385+P09386). Nature of the assay: E. coli 0.157:H7 Shiga Toxin SOP - stx2 screening assay. The assay is classed as functional. As to conditions: 30 µM.
The target in assay [9] is T5, Tyrosyl-tRNA synthetase, putative (Trypanosoma cruzi (strain CL Brener)) (UniProt Q4DSP6).
T5 sequence (whole entry): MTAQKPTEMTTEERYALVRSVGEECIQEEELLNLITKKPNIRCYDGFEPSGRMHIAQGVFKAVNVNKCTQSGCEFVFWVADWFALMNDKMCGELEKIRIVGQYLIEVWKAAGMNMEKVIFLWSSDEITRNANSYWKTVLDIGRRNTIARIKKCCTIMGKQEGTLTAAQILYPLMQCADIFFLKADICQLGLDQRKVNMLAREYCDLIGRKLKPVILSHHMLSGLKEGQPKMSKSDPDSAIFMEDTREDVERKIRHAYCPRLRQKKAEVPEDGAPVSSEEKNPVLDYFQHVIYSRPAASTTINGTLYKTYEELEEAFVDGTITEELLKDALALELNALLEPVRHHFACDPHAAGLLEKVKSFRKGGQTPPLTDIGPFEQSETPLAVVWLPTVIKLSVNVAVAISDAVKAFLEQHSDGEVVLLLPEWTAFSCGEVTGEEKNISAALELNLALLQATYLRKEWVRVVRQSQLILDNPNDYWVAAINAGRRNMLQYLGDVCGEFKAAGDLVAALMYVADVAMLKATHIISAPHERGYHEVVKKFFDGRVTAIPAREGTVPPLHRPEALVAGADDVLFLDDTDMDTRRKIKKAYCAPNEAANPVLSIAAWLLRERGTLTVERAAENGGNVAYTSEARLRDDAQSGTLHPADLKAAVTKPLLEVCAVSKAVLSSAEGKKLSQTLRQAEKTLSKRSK
Nature of the assay: Trypanosoma cruzi tyrosyl tRNA synthetase (TcYRS) _High Tyrosine SOP. Further: in the data most compounds retested in dose-response had high values. The assay is classed as functional. The note with it: 30 µM.

The target of assay [10] is T5, Tyrosyl-tRNA synthetase, putative (Trypanosoma cruzi (strain CL Brener)). Nature of the assay: Trypanosoma cruzi tyrosyl tRNA synthetase (TcYRS) SOP. The note with it: 30 µM. Format: functional.
Assay [11] has as its target Chromo domain-containing protein 1 (Saccharomyces cerevisiae (strain ATCC 204508 / S288c) (Baker's yeast)) (UniProt P32657). Description: ScCHD-1 Enzyme Inhibition Assay. Further: in the data most compounds retested in dose-response had high values. Format: functional. The note with it: 30 µM.

For some of these results: Potency and affinity values are given separately.

Sialic acid-binding Ig-like lectin 9 (Homo sapiens), sequence (Q9Y336 whole entry): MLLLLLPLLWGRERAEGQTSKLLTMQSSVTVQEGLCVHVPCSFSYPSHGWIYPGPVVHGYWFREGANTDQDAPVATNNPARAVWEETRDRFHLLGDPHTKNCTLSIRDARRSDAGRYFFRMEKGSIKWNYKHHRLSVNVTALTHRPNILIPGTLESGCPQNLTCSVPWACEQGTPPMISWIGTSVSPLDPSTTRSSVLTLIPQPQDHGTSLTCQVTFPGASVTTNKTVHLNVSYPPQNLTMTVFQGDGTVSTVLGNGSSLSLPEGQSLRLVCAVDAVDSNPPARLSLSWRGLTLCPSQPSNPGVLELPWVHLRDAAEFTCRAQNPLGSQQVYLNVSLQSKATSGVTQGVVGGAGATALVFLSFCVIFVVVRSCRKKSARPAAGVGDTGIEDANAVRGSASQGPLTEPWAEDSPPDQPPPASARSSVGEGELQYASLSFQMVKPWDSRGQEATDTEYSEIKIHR
Chromo domain-containing protein 1 (Saccharomyces cerevisiae (strain ATCC 204508 / S288c) (Baker's yeast)), sequence (P32657 whole entry, the tested form may be a part): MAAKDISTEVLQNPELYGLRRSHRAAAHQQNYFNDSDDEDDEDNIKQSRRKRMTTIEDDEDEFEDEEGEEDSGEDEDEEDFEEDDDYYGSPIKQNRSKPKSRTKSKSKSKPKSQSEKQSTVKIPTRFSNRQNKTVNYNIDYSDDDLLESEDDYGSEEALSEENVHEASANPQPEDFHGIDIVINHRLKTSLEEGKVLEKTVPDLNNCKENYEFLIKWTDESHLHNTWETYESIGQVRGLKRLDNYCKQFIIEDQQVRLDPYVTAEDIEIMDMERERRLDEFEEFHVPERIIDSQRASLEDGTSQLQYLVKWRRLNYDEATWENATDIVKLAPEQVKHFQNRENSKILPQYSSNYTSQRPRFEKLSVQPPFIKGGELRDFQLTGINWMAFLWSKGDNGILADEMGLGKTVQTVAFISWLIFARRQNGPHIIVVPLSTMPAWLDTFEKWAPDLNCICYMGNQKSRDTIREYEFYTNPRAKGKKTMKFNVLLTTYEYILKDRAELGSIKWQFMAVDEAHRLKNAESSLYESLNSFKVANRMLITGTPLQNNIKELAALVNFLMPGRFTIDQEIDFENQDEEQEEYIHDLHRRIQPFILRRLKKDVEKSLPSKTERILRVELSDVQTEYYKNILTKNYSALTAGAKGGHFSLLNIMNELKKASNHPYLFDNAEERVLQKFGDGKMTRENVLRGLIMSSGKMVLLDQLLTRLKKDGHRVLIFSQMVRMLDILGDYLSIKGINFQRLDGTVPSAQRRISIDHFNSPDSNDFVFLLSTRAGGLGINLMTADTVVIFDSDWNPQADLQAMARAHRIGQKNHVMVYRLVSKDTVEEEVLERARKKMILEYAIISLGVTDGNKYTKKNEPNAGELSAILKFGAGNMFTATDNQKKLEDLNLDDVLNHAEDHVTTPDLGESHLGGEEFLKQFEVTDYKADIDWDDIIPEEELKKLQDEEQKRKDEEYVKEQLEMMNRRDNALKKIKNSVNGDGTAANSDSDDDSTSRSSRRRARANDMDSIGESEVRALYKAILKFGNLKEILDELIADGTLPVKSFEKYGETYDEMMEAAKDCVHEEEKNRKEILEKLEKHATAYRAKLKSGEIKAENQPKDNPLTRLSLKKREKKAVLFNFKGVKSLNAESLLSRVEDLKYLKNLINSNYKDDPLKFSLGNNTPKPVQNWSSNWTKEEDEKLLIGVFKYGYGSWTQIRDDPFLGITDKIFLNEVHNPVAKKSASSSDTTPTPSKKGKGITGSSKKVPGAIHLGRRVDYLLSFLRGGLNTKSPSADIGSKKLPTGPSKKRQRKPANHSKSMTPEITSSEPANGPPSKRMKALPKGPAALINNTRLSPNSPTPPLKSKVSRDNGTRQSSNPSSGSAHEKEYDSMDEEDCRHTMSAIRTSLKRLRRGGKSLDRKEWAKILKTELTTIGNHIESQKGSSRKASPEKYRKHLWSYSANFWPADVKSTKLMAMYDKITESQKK
Protein translocase subunit SecA (Escherichia coli (strain K12)), sequence (P10408 whole entry): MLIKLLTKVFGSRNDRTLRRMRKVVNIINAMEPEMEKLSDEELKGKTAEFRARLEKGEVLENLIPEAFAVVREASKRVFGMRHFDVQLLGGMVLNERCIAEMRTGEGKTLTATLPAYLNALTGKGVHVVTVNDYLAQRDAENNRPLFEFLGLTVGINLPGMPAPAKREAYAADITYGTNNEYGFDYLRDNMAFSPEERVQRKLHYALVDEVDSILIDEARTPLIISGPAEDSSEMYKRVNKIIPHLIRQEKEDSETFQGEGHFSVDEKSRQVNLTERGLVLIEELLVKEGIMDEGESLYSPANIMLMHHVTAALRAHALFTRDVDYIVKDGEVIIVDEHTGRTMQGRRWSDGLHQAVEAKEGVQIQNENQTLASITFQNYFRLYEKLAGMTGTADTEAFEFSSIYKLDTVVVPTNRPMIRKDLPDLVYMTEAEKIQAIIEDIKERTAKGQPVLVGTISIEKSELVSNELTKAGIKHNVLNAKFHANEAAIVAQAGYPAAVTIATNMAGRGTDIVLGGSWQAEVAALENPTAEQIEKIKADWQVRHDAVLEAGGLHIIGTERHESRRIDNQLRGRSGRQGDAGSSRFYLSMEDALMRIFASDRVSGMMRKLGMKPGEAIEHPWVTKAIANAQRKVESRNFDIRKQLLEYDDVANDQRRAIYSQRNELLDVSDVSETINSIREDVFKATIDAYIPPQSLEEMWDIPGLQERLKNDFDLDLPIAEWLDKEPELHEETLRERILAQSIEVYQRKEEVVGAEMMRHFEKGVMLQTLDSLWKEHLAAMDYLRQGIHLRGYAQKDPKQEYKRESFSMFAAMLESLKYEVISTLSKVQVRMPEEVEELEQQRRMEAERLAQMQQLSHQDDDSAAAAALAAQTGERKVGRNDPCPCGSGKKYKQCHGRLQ

In the case of `O=C(COc1ccccc1)N1C[C@@H](O)[C@H](N2CCCC2)C1`, the Percent Effect in assay [1] was 0.635%; in assay [2], 9.46%; in assay [3] it was -7.13%; in [4] it was 3.56%; in [5], -3.46%; in the assay with Trypanosoma cruzi, 3.36%. Moreover, the Percent Effect is -6.26% in assay [6]; 10.8% in assay [7]; 1.48% in the assay filed under Homo sapiens; -14.2% in assay [8]; -1.07% in assay [9]; 3.9% in [10]. In [11], the Percent Effect is -22%.
As for `Cc1nc(C2(NCC(=O)NC(=O)NCc3cccs3)CCCCC2)no1`, the Percent Effect in assay [1] is -4.13%; in [2], 15.8%; in assay [3], -4.16%; in assay [4], -2.76%; in assay [5] it was -3.65%; in the assay on Trypanosoma cruzi it was 2.82%. For the same compound, the Percent Effect in assay [6] is -3.55%; in assay [7], -0.479%; in the assay filed under Homo sapiens, 7.32%; in [8], 5.13%; in assay [9] it was 2.13%; in assay [10] it was 15.6%. Moreover, in assay [11], the Percent Effect was -4.77%.
For `O=C(CC1CC1)N[C@@H]1CN(Cc2ccncc2)C[C@@H]2CCCO[C@@H]21`, the Percent Effect in [1] was 0.104%; in [2] it was 5.33%; in assay [3], -1.92%; in assay [4] it was -0.724%; in [5] it was -5.17%; with Trypanosoma cruzi, 2.12%. The Percent Effect in [6] was -47.1%; in assay [7], 8.38%; in the assay filed under Homo sapiens, -8.9%; in assay [8] it was -6.38%; in assay [9] it was 5.21%; in assay [10] it was 7.5%. Also, in assay [11], the Percent Effect was -4.5%.
Regarding `COc1ccccc1OCC(=O)N1CCN(Cc2noc(C)n2)CC1`, the Percent Effect in assay [1] was -5.45%; in assay [2], 13.5%; in assay [3], 3.51%; in [4], -4.95%; in assay [5], 22%; in the assay on Trypanosoma cruzi it was 5.96%. The Percent Effect in [6] was determined as 5.21%; in assay [7], 6.09%; in the assay listed under Homo sapiens, 2.23%; in assay [8], 3.27%; in assay [9], 4.3%; in assay [10], 13.6%. Besides, in assay [11], the Percent Effect was -7.11%.
